# Only some compounds are listed: those with a hit (about 8.2% of all), similar ones and a draw of the others.
# MCF10A rereplic: induces DNA re-replication in MCF 10a normal breast cells. MCF 10A DNA re-replication, Hoechst nuclear intensity, 48 h. Potency, µM (series often up to 46.1 µM), usual class: activators. 350,000 compounds, 2.9% hits; further: nearly all actives have a fitted effect of over 50% in size
# KB-V1 MDR tox: kills drug-selected multidrug resistant KB-V1 cells | Potency, µM (top dose mostly 46.1 µM), usual class: cytotoxic | KB-V1 MDR cells viability, CellTiter-Glo, 72 h | AID 1347076 | 400,000 compounds, 3.4% hits; further: nearly all actives have a fitted effect of over 60% in size
#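 KB-V1 MDR subline cells in DMEM (phenol-red free, 10% FBS) exposed to compounds in qHTS concentration series for 72 h at 37 degrees C. Viability read by CellTiter-Glo luminescence; concentration-effect curves fitted after normalization and correction.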
# ELG1 repair inh: ELG1-dependent DNA repair inhibition; HEK293T ELG1-luciferase reporter, luminescence, 16 h; DNA damage induced by 5-fluorouridine; Potency, µM (highest dose often 46.1 µM), actives largely listed as inhibitors; 330,000 compounds, 2.3% hits; AID 504467; further: nearly all actives have a fitted effect of over 55% in size
#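 5-Fluorouridine DNA damage + compound/DMSO, 2,000 cells/well, 16 h, 37 °C/5% CO2. ONE-Glo, 30 min RT, luminescence. Readout = decrease in reporter signal.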
# KB-3-1 tox: kills parental KB-3-1 adenocarcinoma cells; 400,000 compounds, 1.4% hits; KB-3-1 viability, CellTiter-Glo ATP luminescence, 72 h; Potency, µM (titrated, usually from 46.1 µM), usual class: cytotoxic; further: nearly all actives have a fitted effect of over 60% in size
#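 72 h, 37 °C compound treatment of KB-3-1 parental cells; CellTiter-Glo added, 10 min, luminescence read. Data corrected against DMSO-only plates and normalized before curve fitting.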
# SW480 rereplic: inducers of DNA re-replication in SW480 colon cancer cells; SW480 DNA re-replication, Hoechst DNA content imaging, 48 h; Potency, µM (top dose mostly 46.1 µM), hits mostly activators; 340,000 compounds, 1.8% hits; further: nearly all actives have a fitted effect of over 55% in size
#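 Quantitative HTS format with DMSO vehicle controls; 48 hr drug incubation at 37 C, then 40 min Hoechst staining and scanning imager measurement at 405 nm excitation.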
# Numbers stand for hits; n = inactive; u = inconclusive; x = no result given; ! = not confirmed by another sample; [ ] = dose if it differs, or a comment. The call rests on the fitted dose curve; in most records, active means well fitted curve in the direction sought with a large enough effect; inconclusive means small, poorly fitted or top-dose-only effect, or another doubt; inactive means no such curve, though single readings can be large; an effect the other way counts as inactive or inconclusive.
SMILES,MCF10A rereplic,KB-V1 MDR tox,ELG1 repair inh,KB-3-1 tox,SW480 rereplic
CC(C)Cc1ccc(C(C)C(=O)Nc2ncccn2)cc1 (stereo unspecified),n,n,n,n,n
O=C(Nc1cccc(F)c1)C1CCCN1S(=O)(=O)c1cccc2cccnc12 (stereo unspecified),n,n,n,n,n
CCNc1nc(C23CC4CC(CC(C4)C2)C3)cs1,23.1µM,n,n,n,u
CCc1ccccc1Nc1nn2c(=O)c3ccc(C(=O)NCCc4ccccc4)cc3nc2s1,x,n,x,n,x
CCC(C)(C)C(=O)Nc1ncc(S(=O)(=O)c2ccc([N+](=O)[O-])cc2)s1,u,n,u,n,u
COC(=O)c1c(NC(=O)CN2CCN(C(=O)c3ccco3)CC2)c2cc(C)ccc2n1C,n,n,20.6µM,n,n
COc1ccc(C(=O)C[n+]2cccc3cc(Cl)ccc32)cc1,x,n,x,u,x
Nc1ccccc1N1C(=O)c2cccc3cccc(c23)C1=O,8.2µM,u,x,n,18µM
N#Cc1nc(Cc2ccccc2)oc1NCCCn1ccnc1,u,n,u,n,16.4µM
COc1ccc(C2CC(c3ccc(F)cc3)=NN2c2ccccc2)cc1OC (stereo unspecified),16µM,u,n,u,u
COc1ccccc1Nc1c2ccccc2nc2ccccc12,u,15µM,u,u,u
COc1ccc(C(=O)Nc2ccccc2C(=O)NC(Cc2ccc(O)cc2)C(=O)NNC(=O)c2ccncc2)cc1 (stereo unspecified),n,n,n,n,n
O=C(Nc1ccc(Oc2ccc(NC(=O)c3ccco3)c(NC(=O)c3ccco3)c2)cc1)c1ccco1,n,n,16µM,n,n
O=C(O)c1ccc2c(=O)n3cc(C(=O)c4ccccc4O)cc(Cl)c3nc2c1,u,n,u,n,u
CCC(C(=O)NCCCN1CC(C)CC(C)C1)n1ncn2c(cc3occc32)c1=O (stereo unspecified),n,n,n,n,u
O=C(Cc1ccccc1)NCC(=O)N1CCN(c2ccc(F)cc2)CC1,x,n,x,n,x
Cn1cc(-c2ccc3c(c2)OCO3)c2ccccc21,x,n,x,n,x
Cc1ccc(OCCNC(=O)[C@H]2O[C@@H](n3cnc4c(N)ncnc43)[C@H](O)[C@@H]2O)cc1C,x,n,x,n,x
Cc1nc([N+](=O)[O-])cn1CC(=O)c1ccc2c(c1)OCCCO2,x,n,x,n,x
O=C(CCCOc1ccccc1)N1CCc2ccccc2C1,n,n,u,n,n
O=C(NC(CO)(CO)CO)c1coc(=O)c(Br)c1,3.3µM,n,u,n,7.3µM
CCn1c2c(c(=N)c3c1CCC3)CCC2,n,n,n,n,n
O=C(CS(=O)CC(=O)N(CC(=O)NC1CCCC1)c1ccccc1F)Nc1ccc(F)cc1 (stereo unspecified),n,n,n,n,n
CCOC(=O)C(Cc1c[nH]c2ccccc12)NC(=O)c1ccccc1Br (stereo unspecified),n,n,u,n,n[9.22 µM]
Nc1ncnc2c1ncn2C1OC(CO)C(O)C1O (stereo unspecified),n,n,u,n,n
SMILES,MCF10A rereplic,KB-V1 MDR tox,ELG1 repair inh,KB-3-1 tox,SW480 rereplic
O=C1OCC2OC(O)C(O)C(O)C2OC(=O)c2cc(O)c(O)c(O)c2-c2c(O)c(O)c3oc(=O)c4c(c(O)c(O)c5oc(=O)c2c3c54)-c2c1cc(O)c(O)c2O (stereo unspecified),x,x,n,x,x
O=C(NCc1cccc(Br)c1)c1cnn(-c2ccc(F)cc2)c1-n1cccc1,x,u,x,n,x
Cc1ccc(C)c(N2CCN(C(=O)CCc3nc(-c4ccccc4)no3)CC2)c1,u,n,n,n,n
CN(C)c1ccc(C=c2c3ccccc3n3c2cc(-c2ccc(Cl)cc2)[n+]3C)cc1,n,n,x,7.3µM,u
O=C(CN1CCN(S(=O)(=O)c2ccc(F)c(Cl)c2)CC1)N1CCc2ccccc21,n,3.26µM,n,u,n
C[C@H](CO)N1C[C@H](C)[C@@H](CN(C)C(=O)NC2CCCCC2)Oc2c(NC(=O)C3CCCCC3)cccc2C1=O,n,n,n,n,n
CCOC(=O)[C@H]1[C@H]2COc3ccc(Cl)cc3[C@@H]2N2C(=O)CN(C)C(=O)[C@@]12C,n,n,n,n,n
COC(=O)c1ccccc1NC(=O)C1CCN(S(=O)(=O)c2cc(C)ccc2OC)CC1,n,n,u,n,n
CCCn1nc(NC(C)=O)c2cc3cccc(C)c3nc21,18.4µM,n,u,n,18.4µM
Cc1cc([N+](C)(C)C)cc(C)c1/C=C/c1ccnc2ccccc12,x,n,x,n,x
CC(C)(O)C#Cc1ccc(C(=O)N2CCCC(CNS(=O)(=O)c3cccs3)C2)o1 (stereo unspecified),n,n,n,n,21µM
COc1cccc(N(C(=O)CCl)C(C(=O)NCCc2ccccc2)c2cccs2)c1 (stereo unspecified),16.4µM,u,16.4µM,u,u
CC1(C(=O)NC2CCN(Cc3ccccc3)CC2)CCN1Cc1cc2ccccc2o1 (stereo unspecified),x,n,x,n,x
Cc1ccc(C(c2nnnn2CCc2ccccc2)N2CCC(C)CC2)cc1 (stereo unspecified),u,18µM,n,u,n
Cc1ccc(CNC(=O)C2CC(c3cccc([N+](=O)[O-])c3)=NO2)cc1 (stereo unspecified),2.1µM,n,n,n,u
Cn1c(/C=C/c2ccc([N+](=O)[O-])o2)nc2ccccc2c1=O,5.2µM,u,u,1.8µM,1.8µM
CN(C)S(=O)(=O)c1cccc(C(=O)NCCNC(=O)c2cccc(S(=O)(=O)N(C)C)c2)c1,n,n,n,n,n
CN1CCCC1CCNc1ccc2c(=O)c3ccccc3oc2c1 (stereo unspecified),18.4µM,n,u,n,u
Cc1cc(SCNC(=O)c2ccccc2)nc(C(C)C)n1,n,n,n,n,n
C=CCn1c(SCC(=O)Nc2ccc(-c3nc4ccc(C)cc4s3)cc2)nnc1-c1ccccc1,4.1µM,u,u,n,10µM
CC(=O)SC1CC(=O)C=C2CCC3C4CCC(=O)OC4(C)CCC3C21C (stereo unspecified),u,n,x,n,n
c1cnc2[nH]ccc2c1,x,n,x,n,x
O=C(/C=C/c1ccccc1)NC(NC(=S)Nc1ccc(Cl)cc1)C(Cl)(Cl)Cl (stereo unspecified),16µM,u,n,u,u
COc1ccc(NC(=O)c2cc(C3CCCCN3C(=O)OCc3ccccc3)on2)c(C)c1 (stereo unspecified),x,n,x,n,x
Cc1cccc(N2CCN(C(=S)Nc3ccc4nc5n(c(=O)c4c3)CCCCC5)CC2)c1C,23µM,u,n,u,u
Oc1ccccc1-n1c(-c2ccccc2)ccc1-c1ccccc1,21µM,n,n,n,n
COc1ccc(OC)c(NC(=O)Cn2c(=O)n(-c3cccc(C)c3)c(=O)c3c2c2cc(C)ccc2n3C)c1,x,n,x,n,x
O=C(O)c1ccc(N2N=C(c3ccccc3)CC2c2ccccc2)cc1 (stereo unspecified),2.3µM,n,u,n,u
C=C(c1ccccc1O)n1ccnc1,n,n,n,n,n
